Targets with a hit are over-represented here; the source holds about 7,900 in all. About 0.6% of all pairs of compound and target were hits.
Legend:
Assay in all cases: log2 fold change, soluble protein after heating vs DMSO (PISA); higher = thermal stabilisation; K562 cells, 10 uM, 30 min; active = over 0.2 and 3.5 SD of the protein, either way, in both replicates (recomputed)
[1] = compound: CS(=O)(=O)c1ccc(-c2cnc(N)c(C(=O)Nc3ccccc3)n2)cc1
In short: (§1)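 Soluble protein was defined as the supernatant after 21,000xg for 90 min. It came from K562 cells at 2×10^6 cells/mL given 10 μM compound for 30 min, heated in aliquots for 3 min across 48°C-58°C, pooled, and extracted in PBS with 0.5% NP-40 at 4°C, and was quantified by TMTpro 16plex LC-MS/MS with equalised channel sums. Thermal stability against control samples, from duplicates, is reported as log2 fold change.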

crizotinib = compound: C[C@@H](Oc1cc(-c2cnn(C3CCNCC3)c2)cnc1N)c1c(Cl)ccc(F)c1Cl [crizotinib]
In short: as §1

[2] = compound: C[C@@H]1COCCN1C2=NC(=NC(=C2)C3(CC3)S(=O)(=O)C)C4=C5C=CNC5=CC=C4
In short: as §1

[3] = compound: C[C@H](C1=CC=C(C=C1)C(=O)NC2=C3C=CNC3=NC=C2)N
In short: as §1

duvelisib = compound: C[C@H](Nc1ncnc2nc[nH]c12)c1cc2cccc(Cl)c2c(=O)n1-c1ccccc1 [duvelisib]
In short: as §1

gandotinib = compound: Cc1cc(Nc2cc(CN3CCOCC3)c3nc(C)c(Cc4ccc(Cl)cc4F)n3n2)n[nH]1 [gandotinib]
In short: as §1

tozasertib = compound: Cc1cc(Nc2cc(N3CCN(C)CC3)nc(Sc3ccc(NC(=O)C4CC4)cc3)n2)n[nH]1 [tozasertib]
In short: as §1

[4] = compound: Cc1cc(SCc2sc(-c3ccc(C(F)(F)F)cc3)nc2C)ccc1OCC(=O)O
In short: as §1

doramapimod = compound: Cc1ccc(-n2nc(C(C)(C)C)cc2NC(=O)Nc2ccc(OCCN3CCOCC3)c3ccccc23)cc1 [doramapimod]
In short: as §1

ispinesib = compound: Cc1ccc(C(=O)N(CCCN)[C@@H](c2nc3cc(Cl)ccc3c(=O)n2Cc2ccccc2)C(C)C)cc1 [ispinesib]
In short: as §1

bafetinib = compound: Cc1ccc(NC(=O)c2ccc(CN3CC[C@H](N(C)C)C3)c(C(F)(F)F)c2)cc1Nc1nccc(-c2cncnc2)n1 [bafetinib]
In short: as §1

[5] = compound: Cc1cccc(CC(=O)N2CCc3c2ccc(-c2cn(C)c4ncnc(N)c24)c3F)n1
In short: as §1

nilotinib = compound: Cc1cn(-c2cc(NC(=O)c3ccc(C)c(Nc4nccc(-c5cccnc5)n4)c3)cc(C(F)(F)F)c2)cn1 [nilotinib]
In short: as §1

[6] = compound: Cc1nc(Nc2n[nH]c3c2CN(C(=O)N[C@H](CN(C)C)c2ccccc2)C3(C)C)c2sccc2n1
In short: as §1

dasatinib = compound: Cc1nc(Nc2ncc(C(=O)Nc3c(C)cccc3Cl)s2)cc(N2CCN(CCO)CC2)n1 [dasatinib]
In short: as §1

[7] = compound: Cc1ncc(-c2ccnc(Nc3ccc(S(C)(=O)=O)cc3)n2)n1C(C)C
In short: as §1

[8] = compound: Cn1cc(-c2ccc3c(c2)CCN3C(=O)Cc2cccc(C(F)(F)F)c2)c2c(N)ncnc21
In short: as §1

[9] = compound: Cn1cc(-c2ccc3nnc(C(F)(F)c4ccc5ncccc5c4)n3n2)cn1
In short: as §1

tipifarnib = compound: Cn1cncc1[C@@](N)(c1ccc(Cl)cc1)c1ccc2c(c1)c(-c1cccc(Cl)c1)cc(=O)n2C [tipifarnib]
In short: as §1

mubritinib = compound: FC(F)(F)c1ccc(/C=C/c2nc(COc3ccc(CCCCn4ccnn4)cc3)co2)cc1 [mubritinib]
In short: as §1

Measured: log2 fold change

AARSD1 isoform 3 (UniProt Q9BTE6)
Chain of UniProt Q9BTE6 (Q9BTE6 whole entry, looked up): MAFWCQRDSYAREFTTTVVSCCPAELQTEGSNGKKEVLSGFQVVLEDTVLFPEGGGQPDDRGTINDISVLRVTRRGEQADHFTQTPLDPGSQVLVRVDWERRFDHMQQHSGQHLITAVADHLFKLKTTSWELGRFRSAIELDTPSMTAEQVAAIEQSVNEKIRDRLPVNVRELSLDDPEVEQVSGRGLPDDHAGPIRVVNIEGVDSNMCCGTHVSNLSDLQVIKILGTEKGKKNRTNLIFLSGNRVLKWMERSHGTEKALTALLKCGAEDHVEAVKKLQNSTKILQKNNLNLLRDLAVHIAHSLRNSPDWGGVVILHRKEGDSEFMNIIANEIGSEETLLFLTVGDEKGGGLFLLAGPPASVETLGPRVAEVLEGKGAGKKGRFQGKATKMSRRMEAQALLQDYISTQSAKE
inactive: [1] 0.062 | crizotinib 0.054 | [2] 0.012 | [3] 0.013 | duvelisib -0.04 | gandotinib -0.081 | tozasertib 0.055 | [4] 0.038 | doramapimod -0.05 | ispinesib 0.067 | bafetinib 0.009 | [5] 0.065 | nilotinib -0.013 | [6] -0.038 | dasatinib -0.062 | [7] 0.031 | [8] -0.004 | [9] 0.002 | tipifarnib 0.022 | mubritinib 0.064

BLOC1S3 (UniProt Q6QNY0)
Chain of UniProt Q6QNY0 (Q6QNY0 whole entry, looked up): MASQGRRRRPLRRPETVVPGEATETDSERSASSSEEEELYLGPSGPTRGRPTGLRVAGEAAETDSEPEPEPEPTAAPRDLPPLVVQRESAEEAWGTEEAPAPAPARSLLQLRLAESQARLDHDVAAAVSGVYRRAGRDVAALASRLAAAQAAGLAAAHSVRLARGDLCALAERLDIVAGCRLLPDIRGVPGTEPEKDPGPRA
inactive: [1] -0.001 | crizotinib 0.014 | [2] 0.116 | [3] 0.065 | duvelisib 0.068 | gandotinib -0.132 | tozasertib -0.012 | [4] -0.052 | doramapimod -0.038 | ispinesib 0.012 | bafetinib -0.02 | [5] 0.006 | nilotinib -0.067 | [6] 0.031 | dasatinib -0.051 | [7] -0.022 | [8] 0.017 | [9] 0.078 | tipifarnib -0.103 | mubritinib -0.027

BCAP29 isoform 2 (UniProt Q9UHQ4)
Chain of UniProt Q9UHQ4 (Q9UHQ4 whole entry, looked up): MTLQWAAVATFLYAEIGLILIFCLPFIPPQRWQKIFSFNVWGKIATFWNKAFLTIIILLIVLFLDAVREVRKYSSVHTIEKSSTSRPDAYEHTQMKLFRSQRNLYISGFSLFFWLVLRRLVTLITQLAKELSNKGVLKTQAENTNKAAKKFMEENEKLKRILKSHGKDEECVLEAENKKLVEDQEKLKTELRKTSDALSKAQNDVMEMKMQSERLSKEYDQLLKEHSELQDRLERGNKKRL
inactive: [1] -0.015 | crizotinib -0.028 | [2] 0.061 | [3] -0.005 | duvelisib -0.006 | gandotinib 0.037 | tozasertib -0.019 | [4] -0.079 | doramapimod -0.024 | bafetinib -0.159 | [5] -0.027 | nilotinib -0.002 | [6] 0.035 | dasatinib 0.154 | [7] -0.018 | [8] 0 | [9] 0.04 | tipifarnib 0.058 | mubritinib 0.02
active: ispinesib -0.245

ATP6V1C1 (UniProt P21283)
inactive: [1] -0.05 | crizotinib 0.1 | [2] -0.05 | [3] 0.14 | duvelisib 0.049 | gandotinib 0.033 | tozasertib 0.116 | [4] 0.041 | doramapimod 0.015 | ispinesib 0.122 | bafetinib -0.083 | [5] 0.063 | nilotinib -0.137 | [6] -0.191 | dasatinib -0.045 | [7] 0.115 | [8] -0.083 | [9] -0.105 | tipifarnib 0.03 | mubritinib 0.083

BRK1 isoform 2 (UniProt Q8WUW1)
Chain of UniProt Q8WUW1 (Q8WUW1 whole entry, looked up): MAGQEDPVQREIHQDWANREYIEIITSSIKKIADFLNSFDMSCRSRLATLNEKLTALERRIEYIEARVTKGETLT
inactive: [1] -0.004 | crizotinib 0.029 | [2] 0.11 | [3] -0.276 | duvelisib 0.086 | gandotinib -0.024 | tozasertib -0.047 | [4] -0.035 | doramapimod -0.041 | ispinesib 0.18 | bafetinib -0.043 | [5] 0.007 | nilotinib 0.02 | [6] -0.051 | dasatinib 0.054 | [7] -0.051 | [8] 0.047 | [9] 0.186 | tipifarnib -0.049 | mubritinib 0.002

BLVRB (UniProt P30043)
Chain of UniProt P30043 (P30043 whole entry, looked up): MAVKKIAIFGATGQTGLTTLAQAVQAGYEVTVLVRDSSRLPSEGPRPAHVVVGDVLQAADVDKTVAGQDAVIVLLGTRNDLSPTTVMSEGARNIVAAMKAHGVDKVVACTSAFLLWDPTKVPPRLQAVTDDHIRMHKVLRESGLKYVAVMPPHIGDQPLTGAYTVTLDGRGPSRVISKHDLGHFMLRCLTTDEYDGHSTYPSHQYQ
inactive: [1] 0.04 | crizotinib -0.006 | [2] 0.036 | [3] -0.081 | duvelisib 0.016 | gandotinib -0.085 | tozasertib -0.011 | [4] 0.002 | doramapimod -0.027 | ispinesib -0.012 | bafetinib 0.014 | [5] 0.05 | nilotinib 0.021 | [6] -0.109 | dasatinib -0.064 | [7] 0.029 | [8] 0.032 | [9] 0.074 | tipifarnib -0.021 | mubritinib -0.097

AIFM2 (UniProt Q9BRQ8)
Chain of UniProt Q9BRQ8 (Q9BRQ8 whole entry, looked up): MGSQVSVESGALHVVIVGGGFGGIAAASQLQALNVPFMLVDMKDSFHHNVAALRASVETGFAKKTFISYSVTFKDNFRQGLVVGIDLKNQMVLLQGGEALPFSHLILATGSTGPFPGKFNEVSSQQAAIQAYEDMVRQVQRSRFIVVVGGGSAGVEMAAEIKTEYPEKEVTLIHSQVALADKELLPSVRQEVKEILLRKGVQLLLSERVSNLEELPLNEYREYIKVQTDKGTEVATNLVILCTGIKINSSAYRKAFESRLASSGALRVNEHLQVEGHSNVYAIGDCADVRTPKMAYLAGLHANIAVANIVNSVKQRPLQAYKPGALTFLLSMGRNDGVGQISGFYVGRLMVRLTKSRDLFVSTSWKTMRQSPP
active: ispinesib 0.207
inactive: [1] 0.039 | crizotinib 0.098 | [2] -0.013 | [3] -0.067 | duvelisib 0.07 | gandotinib 0.022 | tozasertib -0.029 | [4] -0.032 | doramapimod 0.08 | bafetinib 0.008 | [5] -0.129 | nilotinib 0.067 | [6] 0.023 | dasatinib 0.046 | [7] -0.043 | [8] 0.081 | [9] 0.032 | tipifarnib 0.199 | mubritinib 0.025

ARL6IP6 (UniProt Q8N6S5)
Chain of UniProt Q8N6S5 (Q8N6S5 whole entry, looked up): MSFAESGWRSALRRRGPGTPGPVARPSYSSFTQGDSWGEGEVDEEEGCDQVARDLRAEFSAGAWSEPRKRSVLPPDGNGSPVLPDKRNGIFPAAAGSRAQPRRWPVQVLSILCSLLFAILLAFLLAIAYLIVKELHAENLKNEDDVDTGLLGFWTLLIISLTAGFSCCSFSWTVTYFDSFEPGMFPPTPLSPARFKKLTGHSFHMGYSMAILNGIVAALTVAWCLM
inactive: [1] 0.046 | crizotinib -0.016 | [2] 0.017 | [3] -0.042 | duvelisib -0.005 | gandotinib -0.008 | tozasertib -0.22 | [4] -0.042 | doramapimod 0.03 | ispinesib 0.175 | bafetinib -0.096 | [5] 0.024 | nilotinib -0.027 | [6] 0.019 | dasatinib 0.098 | [7] 0.036 | [8] 0.012 | [9] -0.186 | tipifarnib -0.054 | mubritinib 0.04

ATP5IF1 (UniProt Q9UII2)
Chain of UniProt Q9UII2 (Q9UII2 whole entry, looked up): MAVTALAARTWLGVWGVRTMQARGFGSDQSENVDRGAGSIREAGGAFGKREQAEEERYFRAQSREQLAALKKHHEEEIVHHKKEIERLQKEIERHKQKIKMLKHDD
inactive: [1] 0.004 | crizotinib 0.058 | [2] -0.006 | [3] 0.018 | duvelisib -0.035 | gandotinib -0.056 | tozasertib -0.079 | [4] -0.082 | doramapimod -0.015 | ispinesib -0.019 | bafetinib -0.039 | [5] -0.101 | nilotinib -0.038 | [6] 0.005 | dasatinib 0.055 | [7] -0.042 | [8] -0.002 | [9] 0.094 | tipifarnib 0.059 | mubritinib 0.033

ANP32E (UniProt Q9BTT0)
Chain of UniProt Q9BTT0 (Q9BTT0 whole entry, looked up): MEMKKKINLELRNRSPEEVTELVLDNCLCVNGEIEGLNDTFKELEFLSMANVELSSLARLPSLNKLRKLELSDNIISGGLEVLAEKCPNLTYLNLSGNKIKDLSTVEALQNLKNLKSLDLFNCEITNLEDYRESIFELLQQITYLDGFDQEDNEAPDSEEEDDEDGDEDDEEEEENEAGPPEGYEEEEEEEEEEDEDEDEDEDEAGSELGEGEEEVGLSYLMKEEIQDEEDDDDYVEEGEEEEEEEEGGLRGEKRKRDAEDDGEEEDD
inactive: [1] -0.021 | crizotinib 0.055 | [2] 0.12 | [3] -0.16 | duvelisib 0.036 | gandotinib -0.082 | tozasertib 0.096 | [4] 0.026 | doramapimod -0.014 | ispinesib 0.002 | bafetinib 0.04 | [5] 0.146 | nilotinib -0.061 | [6] -0.123 | dasatinib 0.053 | [7] -0.104 | [8] 0.013 | [9] 0.027 | tipifarnib 0.001 | mubritinib -0.047

ACBD6 (UniProt Q9BR61)
Chain of UniProt Q9BR61 (Q9BR61 whole entry, looked up): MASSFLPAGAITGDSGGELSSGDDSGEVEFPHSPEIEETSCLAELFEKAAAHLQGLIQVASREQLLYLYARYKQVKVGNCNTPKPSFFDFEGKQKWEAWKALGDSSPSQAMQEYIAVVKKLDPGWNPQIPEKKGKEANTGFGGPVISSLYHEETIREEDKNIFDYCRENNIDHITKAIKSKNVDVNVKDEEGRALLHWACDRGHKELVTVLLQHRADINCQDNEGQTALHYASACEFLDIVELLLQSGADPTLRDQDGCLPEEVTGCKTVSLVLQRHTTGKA
inactive: crizotinib -0.36 | [2] -0.041 | [3] 0.075 | duvelisib -0.026 | gandotinib 0.076 | tozasertib 0.032 | [4] 0.082 | doramapimod -0.048 | ispinesib -0.14 | bafetinib -0.058 | [5] 0.063 | nilotinib 0.017 | [6] -0.085 | dasatinib -0.23 | [7] 0.057 | [8] -0.053 | [9] 0.056 | tipifarnib -0.072 | mubritinib -0.085
active: [1] 0.386

AAR2 (UniProt Q9Y312)
Chain of UniProt Q9Y312 (Q9Y312 whole entry, looked up): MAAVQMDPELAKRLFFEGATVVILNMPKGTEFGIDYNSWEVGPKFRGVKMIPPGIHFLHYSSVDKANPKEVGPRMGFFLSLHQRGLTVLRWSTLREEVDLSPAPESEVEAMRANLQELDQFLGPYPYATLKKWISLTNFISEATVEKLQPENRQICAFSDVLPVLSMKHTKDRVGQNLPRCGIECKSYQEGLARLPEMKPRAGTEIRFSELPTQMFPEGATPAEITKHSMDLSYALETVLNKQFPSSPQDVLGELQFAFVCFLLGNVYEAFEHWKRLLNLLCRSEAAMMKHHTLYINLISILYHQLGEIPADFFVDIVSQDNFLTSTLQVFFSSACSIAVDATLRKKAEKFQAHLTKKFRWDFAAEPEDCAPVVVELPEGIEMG
inactive: [1] -0.06 | crizotinib -0.081 | [2] 0.019 | [3] 0.054 | duvelisib 0.045 | gandotinib -0.29 | tozasertib 0.011 | [4] 0.021 | doramapimod -0.038 | ispinesib 0.085 | bafetinib -0.019 | [5] -0.062 | nilotinib 0.058 | [6] 0.009 | dasatinib -0.006 | [7] 0.019 | [8] -0.079 | [9] -0.034 | tipifarnib 0.004 | mubritinib -0.036

AK6 (UniProt Q9Y3D8)
Chain of UniProt Q9Y3D8 (Q9Y3D8 whole entry, looked up): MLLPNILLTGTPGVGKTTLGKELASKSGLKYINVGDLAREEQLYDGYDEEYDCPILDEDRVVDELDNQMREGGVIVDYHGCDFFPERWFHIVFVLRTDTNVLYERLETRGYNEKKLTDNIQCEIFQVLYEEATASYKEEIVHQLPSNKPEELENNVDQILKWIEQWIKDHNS
inactive: [1] 0.151 | crizotinib -0.156 | [2] 0.175 | [3] 0.115 | duvelisib 0.075 | gandotinib -0.049 | tozasertib 0.036 | [4] 0.065 | doramapimod 0.008 | ispinesib -0.085 | bafetinib 0.021 | [5] -0.018 | nilotinib -0.141 | [6] -0.143 | dasatinib -0.288 | [7] -0.015 | [8] 0 | [9] 0.025 | tipifarnib -0.144 | mubritinib -0.114

BTAF1 (UniProt O14981)
inactive: [1] 0.055 | crizotinib -0.076 | [2] 0.094 | [3] 0.041 | duvelisib -0.016 | gandotinib -0.05 | tozasertib 0.015 | [4] 0.044 | doramapimod 0.006 | ispinesib 0.016 | bafetinib -0.158 | [5] 0.025 | nilotinib -0.004 | [6] -0.059 | dasatinib -0.131 | [7] 0.035 | [8] 0.04 | [9] -0.003 | tipifarnib -0.034 | mubritinib -0.022

AAMP (UniProt Q13685)
inactive: [1] 0.027 | crizotinib 0.115 | [2] -0.007 | [3] -0.006 | duvelisib 0.022 | gandotinib -0.047 | tozasertib 0.053 | [4] -0.03 | doramapimod -0.037 | ispinesib 0.038 | bafetinib 0.011 | [5] 0.014 | nilotinib 0.009 | [6] 0.005 | dasatinib 0.04 | [7] 0.012 | [8] -0.038 | [9] -0.028 | tipifarnib -0.026 | mubritinib 0.02

AFDN isoform 5 (UniProt P55196)
Chain of UniProt P55196 (P55196 whole entry, looked up): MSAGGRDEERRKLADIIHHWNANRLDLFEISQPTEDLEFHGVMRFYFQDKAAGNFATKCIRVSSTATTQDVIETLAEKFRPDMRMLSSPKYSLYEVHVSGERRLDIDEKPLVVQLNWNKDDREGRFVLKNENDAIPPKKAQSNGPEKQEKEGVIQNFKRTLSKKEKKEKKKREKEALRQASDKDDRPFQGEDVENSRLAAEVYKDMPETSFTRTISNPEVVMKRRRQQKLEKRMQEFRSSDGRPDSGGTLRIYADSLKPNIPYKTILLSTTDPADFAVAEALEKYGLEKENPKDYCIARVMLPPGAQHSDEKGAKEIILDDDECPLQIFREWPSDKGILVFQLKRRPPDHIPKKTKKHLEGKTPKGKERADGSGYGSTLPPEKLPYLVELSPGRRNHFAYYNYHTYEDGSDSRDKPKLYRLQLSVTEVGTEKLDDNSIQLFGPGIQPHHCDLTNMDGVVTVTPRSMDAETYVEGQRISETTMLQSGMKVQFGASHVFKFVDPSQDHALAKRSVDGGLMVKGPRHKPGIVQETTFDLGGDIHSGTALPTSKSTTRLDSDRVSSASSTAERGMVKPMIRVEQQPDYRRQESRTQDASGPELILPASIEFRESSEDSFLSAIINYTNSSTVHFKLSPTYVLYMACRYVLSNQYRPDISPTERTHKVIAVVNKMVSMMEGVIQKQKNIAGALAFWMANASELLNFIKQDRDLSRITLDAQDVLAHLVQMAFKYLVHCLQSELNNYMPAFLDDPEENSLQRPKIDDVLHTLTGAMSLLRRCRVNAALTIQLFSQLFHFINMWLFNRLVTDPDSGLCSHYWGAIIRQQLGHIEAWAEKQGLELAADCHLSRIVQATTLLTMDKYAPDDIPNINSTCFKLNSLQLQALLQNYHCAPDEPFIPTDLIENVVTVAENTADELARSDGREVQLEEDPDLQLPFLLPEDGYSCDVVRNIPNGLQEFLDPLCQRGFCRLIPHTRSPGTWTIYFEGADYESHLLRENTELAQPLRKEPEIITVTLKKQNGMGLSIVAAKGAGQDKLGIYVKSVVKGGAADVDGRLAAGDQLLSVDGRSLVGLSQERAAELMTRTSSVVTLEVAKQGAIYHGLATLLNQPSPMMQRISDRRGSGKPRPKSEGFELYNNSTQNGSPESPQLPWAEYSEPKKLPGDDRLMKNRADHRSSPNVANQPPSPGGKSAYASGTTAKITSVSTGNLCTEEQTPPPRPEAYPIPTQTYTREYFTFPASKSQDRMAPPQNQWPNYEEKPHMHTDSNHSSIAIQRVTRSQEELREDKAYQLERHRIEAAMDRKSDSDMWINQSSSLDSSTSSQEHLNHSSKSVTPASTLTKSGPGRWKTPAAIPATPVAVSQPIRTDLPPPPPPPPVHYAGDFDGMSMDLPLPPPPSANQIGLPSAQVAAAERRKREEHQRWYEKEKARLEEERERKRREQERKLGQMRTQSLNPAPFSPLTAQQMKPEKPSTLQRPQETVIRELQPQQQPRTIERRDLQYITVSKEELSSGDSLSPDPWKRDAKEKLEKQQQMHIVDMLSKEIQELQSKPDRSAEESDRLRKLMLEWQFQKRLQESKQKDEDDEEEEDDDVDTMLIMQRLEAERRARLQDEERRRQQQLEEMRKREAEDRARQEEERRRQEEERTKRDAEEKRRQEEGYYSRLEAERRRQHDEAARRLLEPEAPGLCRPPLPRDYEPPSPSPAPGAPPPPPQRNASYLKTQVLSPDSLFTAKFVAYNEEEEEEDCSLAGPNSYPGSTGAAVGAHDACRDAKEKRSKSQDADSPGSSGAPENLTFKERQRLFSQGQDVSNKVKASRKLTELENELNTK
inactive: [1] 0.027 | crizotinib -0.154 | [2] 0.04 | [3] -0.094 | duvelisib -0.016 | gandotinib -0.159 | tozasertib -0.029 | [4] 0.063 | doramapimod 0.009 | ispinesib -0.002 | bafetinib -0.012 | [5] 0.035 | nilotinib -0.06 | [6] -0.135 | dasatinib -0.16 | [7] -0.06 | [8] 0.044 | [9] -0.008 | tipifarnib -0.045 | mubritinib 0.054

From the supplement of paper PMC10849652
